A short description of assay [1]: inhibitors of TNFa-induced NFkB p65 translocation, primary screen, imaging, HUVEC, MLSMR starter and 10KST1 sets (AID 438;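 active = inhibition above 20% together with a positive visual image hit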;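 note: compound added about 3h40 before a 20 min TNFalpha stimulation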;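 for inhibition: signal is the nuclear over cytoplasmic p65 intensity ratio per well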). To be noted: HUVEC TNFa-induced p65 nuclear translocation; cell count: measured here: nuclei count (cytotoxicity indicator), at 2.08 µM; inhibition: at 2 µM, stronger effect = higher value, 0% TNFa-plus-vehicle, 100% no-TNFa wells.
Assay [2] is described as follows: reduction of polyQ htt aggregates in cells – imaging, exon1htt(103Q)mCFP cells, high-content imaging, primary screen (AID 483;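 active = visual image review flags a hit and inhibition of aggregation exceeds 20%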;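 note: compound exposure lasted 3 days before fixation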;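 for nuclei count: percent of the per-plate median nuclei count of sample wells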). The note with it: exon1htt(103Q)mCFP cell line, aggregate imaging, at 2 µM; inhibition of aggregation: stronger effect = higher value; nuclei count: measured here: cell count, toxicity.
A short description of assay [3]: endothelial E-selectin expression blockers – imaging, HUVEC, immunofluorescence, MLSMR starter and 10KST1 sets, primary screen (AID 487;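 active = visually confirmed hit in the image check and inhibition above 20%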;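 for inhibition: signal is fraction of cell area covered by stained E-selectin grains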;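 for nuclei count: 100% = median nuclei count of all wells on the same plate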). The note with it: HUVEC TNFalpha-induced E-selectin immunofluorescence imaging, at 2 µM; inhibition: stronger effect = higher value; nuclei count: measured here: cell number, toxicity.
Assay [4] concerns the target Voltage-gated potassium channel subunit beta-2 (Rattus norvegicus) (UniProt P62483). Nature of the assay: inhibitors of rat Kvbeta2 reductase activity – biochemical, NADPH fluorescence, primary screen (AID 622;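 active = fluorescence slope higher than the sample average by over 3 SD, cut at about -0.22 in these data, passing the limit was not always enough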;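 note: slope of raw intensity against log time taken from 70 to 1610 s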). To be noted: recombinant KvBeta, 4-cyanobenzaldehyde reduction, at 10 µM, stronger effect = higher value.
Assay [5] shares this target. Nature of the assay: enhancers of rat Kvbeta2 NADPH turnover – biochemical, NADPH fluorescence, primary screen (AID 623;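 active = NADPH fluorescence slope more negative than the mean of all samples by about 3 SD, 99.7% confidence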;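 note: fluorescence intensity change per second fitted from 20 to 320 s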). To be noted: Recombinant KvBeta, NADPH fluorescence decrease slope, 10 min; at 10 µM; stronger effect = lower value.
In assay [6] the target is Alpha-2C adrenergic receptor (Homo sapiens) (UniProt P18825). Nature of the assay: compounds altering alpha2C-coupled GIRK flux – cell-based, HEK293 alpha2C/GIRK1/2, thallium flux, primary screen (AID 624;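 active = fluorescence slope after compound addition differing from the mean of all screened samples at 99.7% confidence, in either direction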;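 note: slope of fluorescence ratio to pre-addition baseline per second over 15 to 24 s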). To be noted: thallium flux BTC fluorescence, at 10 µM, actives lie on both sides.
Sequence of Alpha-2C adrenergic receptor (Homo sapiens) (P18825 whole entry, looked up): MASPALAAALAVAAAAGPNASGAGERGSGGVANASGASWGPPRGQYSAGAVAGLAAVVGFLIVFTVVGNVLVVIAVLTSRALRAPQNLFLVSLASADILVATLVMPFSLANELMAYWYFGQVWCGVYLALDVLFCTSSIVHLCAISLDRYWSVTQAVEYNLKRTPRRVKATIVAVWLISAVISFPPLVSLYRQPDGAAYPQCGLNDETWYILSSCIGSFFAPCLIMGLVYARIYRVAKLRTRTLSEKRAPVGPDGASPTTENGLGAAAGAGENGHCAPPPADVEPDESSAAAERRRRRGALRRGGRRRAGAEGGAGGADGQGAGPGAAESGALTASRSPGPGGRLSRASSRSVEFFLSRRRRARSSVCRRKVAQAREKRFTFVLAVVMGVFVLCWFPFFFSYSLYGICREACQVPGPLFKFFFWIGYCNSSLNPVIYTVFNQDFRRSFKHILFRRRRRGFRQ
A short description of assay [7]: blockers of RIG-like receptor reporter activation – cell-based, Sendai virus stimulus, luciferase, 10K MLSCN set, TLR/RLR signaling modifier project, primary screen (AID 602276;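 active = inhibition at or above 50% at 10 µM; inactive = inhibition below 50%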;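 note: firefly luciferase from ISG56 promoter only with Renilla not read in this screen; 0% = Sendai virus plus DMSO and 100% = medium plus DMSO without virus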). To be noted: HEK293 RL24 IRF3 luciferase reporter, at 10 µM, stronger effect = higher value. For orientation: A reporter such as luciferase makes a cellular process visible.
Assay [8] in a line: TLR3 IRF3 reporter activation blockers – cell-based, poly I:C stimulus, luciferase, 10K MLSCN set, primary screen (AID 602277). The note with it: HEK293-TLR3 RL24 IRF3 luciferase reporter, at 10 µM, stronger effect = higher value.

Activity calls are given as the source filed them.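 Rule for the calls, unless noted: active = inhibition of the reporter signal at or above 50%; inactive = inhibition below 50%.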 Where a SMILES comes first, the peptide text is derived from it. The star is where a group is joined. Boc = CC(C)(C)OC(=O)*

Sequence of Voltage-gated potassium channel subunit beta-2 (Rattus norvegicus) (P62483 whole entry, looked up): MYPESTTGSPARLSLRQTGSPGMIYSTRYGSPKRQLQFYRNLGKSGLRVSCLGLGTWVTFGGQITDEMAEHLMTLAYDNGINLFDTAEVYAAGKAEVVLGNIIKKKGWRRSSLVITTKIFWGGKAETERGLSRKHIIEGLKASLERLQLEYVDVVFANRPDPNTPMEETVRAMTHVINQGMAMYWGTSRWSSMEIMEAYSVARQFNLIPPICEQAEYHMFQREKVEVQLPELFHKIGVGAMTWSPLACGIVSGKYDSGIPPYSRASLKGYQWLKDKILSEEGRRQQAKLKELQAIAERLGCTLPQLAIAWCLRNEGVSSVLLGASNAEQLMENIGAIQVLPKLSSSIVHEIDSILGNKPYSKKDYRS

A word on the inhibition: it is the change of the read-out against control, counted positive when it falls. With `O=C(Nc1ccc(N2CCOCC2)cc1)c1cc2ccccc2o1`, in assay [1], the cell count stood at 775. Besides, the inhibition in assay [1] is -1.9% (inactive); in assay [3], -29.4% (inactive); in assay [7], -72.9% (inactive); in assay [8] it was -187% (inactive). Further, in assay [2], the inhibition of aggregation was 7.2% (inactive). For the same compound, the nuclei count in assay [2] was 106%; in assay [3], 97.9%. Moreover, the fluorescence slope in assay [4] is -0.479 (inactive). In assay [5], the NADPH fluorescence slope is 1.9e-05 (inactive). Also, the slope in assay [6] is 0.003 (inactive).
For `CC1CCN(C(=O)CSc2nnc(Cc3cc(=O)[nH]c(=O)[nH]3)n2-c2ccc(Cl)cc2)CC1`, in assay [1], the cell count was found to be 713. The inhibition in assay [1] is -6.3% (inactive); in assay [3], 1.4% (inactive); in assay [7] it was -3.8% (inactive); in assay [8], 16.5% (inactive). Moreover, the inhibition of aggregation in assay [2] is 14.9% (inactive). The figures for the nuclei count in assay [2] and in assay [3] were 87.4% and 105%, respectively. Also, in assay [4], the fluorescence slope was -0.602 (inactive). Moreover, the NADPH fluorescence slope in assay [5] was -8.2e-06 (inactive). Besides, the slope in assay [6] was 0.00679 (inactive).
Turning to `COc1ccc(OC)c(NC(=O)c2nnn(Cc3ccc(Br)cc3F)c2N)c1`, the cell count in assay [1] was determined as 777. Besides, the inhibition was 0.6% (inactive) in assay [1], -25.4% (inactive) in assay [3], 1.6% (inactive) in assay [7] and 5.74% (inactive) in assay [8]. For the same compound, in assay [2], the inhibition of aggregation was 20.9% (inactive). For the same compound, the figures for the nuclei count in assay [2] and in assay [3] were 99.3% and 116%, respectively. Moreover, the fluorescence slope in assay [4] was -0.525 (inactive). The NADPH fluorescence slope in assay [5] was -1.8e-05 (inactive). Besides, the slope in assay [6] was 0.00503 (inactive).
With `O=C1c2ccccc2C(Nc2cccnc2)N1Cc1ccccc1Cl` (centres undefined), in assay [1], the cell count was 674. The inhibition in assay [1] is -14.6% (inactive); in assay [3], -37.8% (inactive); in assay [7], 3.6% (inactive); in assay [8], 18.3% (inactive). For the same compound, the inhibition of aggregation in assay [2] was -13.6% (inactive). Moreover, the results for the nuclei count in assay [2] and in assay [3] were 105% and 109%, respectively. The fluorescence slope in assay [4] was -0.422 (inactive). Besides, in assay [5], the NADPH fluorescence slope was -4.2e-05 (inactive). In assay [6], the slope is 0.00424 (inactive).
With `O=C(Nc1ccccc1)c1cnc2n(c1=O)CCS2`, the cell count in assay [1] amounted to 734. Besides, the inhibition in assay [1] is -18.7% (inactive); in assay [3], -25.4% (inactive); in assay [7] it was -16.4% (inactive); in assay [8], -44.7% (inactive). For the same compound, the inhibition of aggregation in assay [2] was 11.2% (inactive). In addition, the results for the nuclei count in assay [2] and in assay [3] were 106% and 121%, respectively. Moreover, the fluorescence slope in assay [4] was -0.517 (inactive). Further, the NADPH fluorescence slope in assay [5] was -3.2e-05 (inactive). Further, the slope in assay [6] is 0.0079 (inactive).
Regarding `CC(=O)C1=C(C)NC(SCSc2ccccc2)=C(C#N)C1c1cccnc1` (centres undefined), the cell count in assay [1] came out at 472. Further, the inhibition in assay [1] was -0.5% (inactive); in assay [3] it was -33% (inactive); in assay [7] it was 1.86% (inactive); in assay [8] it was 0.63% (inactive). The inhibition of aggregation in assay [2] was -6.8% (inactive). For the same compound, the nuclei count in assay [2] worked out at 87.9%; in assay [3], 121%. In addition, in assay [4], the fluorescence slope is -0.475 (inactive). Moreover, the NADPH fluorescence slope in assay [5] was -3e-05 (inactive). Further, the slope in assay [6] is 0.00661 (inactive).
Take `Cc1c(NC(=O)c2ccc(CN3CCc4ccccc4C3)cc2)c(=O)n(-c2ccccc2)n1C`: in assay [1], the cell count was determined as 593. Besides, the inhibition is -5.6% (inactive) in assay [1], -70.8% (inactive) in assay [3], 5.86% (inactive) in assay [7] and 7.1% (inactive) in assay [8]. Besides, in assay [2], the inhibition of aggregation is -45.4% (inactive). The nuclei count in assay [2] came to 110%; in assay [3] it was 142%. For the same compound, in assay [4], the fluorescence slope was -0.403 (inactive). The NADPH fluorescence slope in assay [5] was -4.1e-05 (inactive). Also, the slope in assay [6] was 0.0063 (inactive).
As for `CN(C)CC(C(=O)c1ccccc1)c1ccccc1` (centres undefined), the cell count in assay [1] was determined as 460. The inhibition in assay [1] was 2.4% (inactive); in assay [3], 20.2% (inactive); in assay [7], 11% (inactive); in assay [8], 82.3% (active). Also, the inhibition of aggregation in assay [2] was -28% (inactive). The nuclei count stood at 13.4% in assay [2] and 113% in assay [3]. Also, the fluorescence slope in assay [4] is -0.251 (inactive). Besides, in assay [5], the NADPH fluorescence slope was -1.2e-05 (inactive). The slope in assay [6] was 0.0054 (inactive).
Regarding `CCc1nn2c(N3CCOCC3)cc(C)nc2c1-c1ccc(F)cc1`, in assay [1], the cell count turned out to be 716. The inhibition was -9.7% (inactive) in assay [1], -46.2% (inactive) in assay [3], 10.6% (inactive) in assay [7] and 18.4% (inactive) in assay [8]. In addition, in assay [2], the inhibition of aggregation was -24.7% (inactive). Moreover, the nuclei count in assay [2] is 101%; in assay [3], 114%. Moreover, the fluorescence slope in assay [4] is -0.465 (inactive). The NADPH fluorescence slope in assay [5] was -0.000126 (inactive). In addition, in assay [6], the slope was 0.0049 (inactive).
Turning to `COC(=O)Nc1sc2c(c1C(N)=O)CCCCCC2`, the cell count in assay [1] is 522. Besides, the inhibition is 2% (inactive) in assay [1], -53.8% (inactive) in assay [3], 5.06% (inactive) in assay [7] and 17.8% (inactive) in assay [8]. Also, the inhibition of aggregation in assay [2] was 18.9% (inactive). Also, the figures for the nuclei count in assay [2] and in assay [3] were 95.2% and 92%, respectively. In addition, the fluorescence slope in assay [4] was -0.509 (inactive). The NADPH fluorescence slope in assay [5] is -5.2e-05 (inactive). In assay [6], the slope was 0.00644 (inactive).
Take `CC(C)CC(NC(=O)OC(C)(C)C)C(=O)NC(C(=O)N1CCCC1C(N)=O)C(C)C` (stereo not drawn) (Boc-Leu-Val-Pro-NH2; configuration not given here): the cell count in assay [1] turned out to be 662. For the same compound, the inhibition in assay [1] was 8.7% (inactive); in assay [3] it was 62.5% (inactive); in assay [7], 4.38% (inactive); in assay [8] it was 20.6% (inactive). The inhibition of aggregation in assay [2] is -4% (inactive). Also, the nuclei count in assay [2] came to 100%; in assay [3] it was 89.1%. In addition, in assay [4], the fluorescence slope is -0.485 (inactive). For the same compound, in assay [5], the NADPH fluorescence slope is -2.7e-05 (inactive). Also, the slope in assay [6] was 0.00542 (inactive).
Consider `O=C(NCCO)c1cc2ccccc2cc1O`, for which, in assay [1], the cell count is 489. Also, the inhibition in assay [1] was -8.2% (inactive); in assay [3], -92.3% (inactive); in assay [7], -5.48% (inactive); in assay [8] it was -4.78% (inactive). Also, the inhibition of aggregation in assay [2] was 23.4% (inactive). Also, the nuclei count in assay [2] was found to be 85.8%; in assay [3], 109%. In assay [4], the fluorescence slope is -0.47 (inactive). Moreover, the NADPH fluorescence slope in assay [5] is -2.1e-05 (inactive). Moreover, the slope in assay [6] was 0.00658 (inactive).
Turning to `CCCOc1ccccc1NC(=O)c1c(-c2ccccc2)noc1C`, the cell count in assay [1] worked out at 800. Besides, the inhibition in assay [1] is 4.6% (inactive); in assay [3], -43.4% (inactive); in assay [7] it was 10.6% (inactive); in assay [8], 25.8% (inactive). In addition, the inhibition of aggregation in assay [2] is 8.8% (inactive). Further, the nuclei count came to 111% in assay [2] and 112% in assay [3]. In assay [4], the fluorescence slope was -0.584 (inactive). In addition, the NADPH fluorescence slope in assay [5] is -1.4e-05 (inactive). Besides, the slope in assay [6] is 0.00575 (inactive).
Take `CC(C)OC(=O)CN1C(=O)C(C)(C)Oc2ccc(C(=O)NC3CC3)cc21`: the cell count in assay [1] was 537. Also, the inhibition was -6.7% (inactive) in assay [1], -11.5% (inactive) in assay [3], 14.5% (inactive) in assay [7] and 17.5% (inactive) in assay [8]. In assay [2], the inhibition of aggregation is 18% (inactive). Besides, the nuclei count in assay [2] was determined as 104%; in assay [3] it was 102%. For the same compound, the fluorescence slope in assay [4] is -0.496 (inactive). In assay [5], the NADPH fluorescence slope is -7.2e-05 (inactive). Further, the slope in assay [6] is 0.00477 (inactive).

The record behind these values is PubChem BioAssay.
